Measurements taken from PubChem BioAssay (NCATS).
Several values for one entry are separate records, joined by “and”; a condition that tells them apart may be missing. Equal entries are not always repeated. Results filed as inconclusive are left out. Activity calls are given as the source filed them. Unless noted, the call rests on the fitted dose curve.

experiment: qHTS assay for small molecule activators of the nuclear factor-kappa B (NF-kB) signaling pathway (AID 651749; active means well fitted activation curve with a large enough effect in the signal ratio; the % refers to the signal ratio; further: % of control where 0% means no effect); settings: NF-kB-bla ME-180 cells, beta-lactamase FRET ratio, 16 h; active compounds read high
Procedure, shortened: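 Human ME-180 cervical cells with an NF-kB-bla construct; compounds added via 23 nL pin transfer, DMSO as vehicle; incubation 16 hr. Reporter activity measured by FRET disruption.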

Compound	activation
Nc1nc(N)nc(NC2CC2)n1	-2.39% (inactive)
O=C1c2ccccc2C(=O)c2ccccc21	-2.5% (inactive)
CCOC(=O)CC(SP(=S)(OC)OC)C(=O)OCC (configuration not stated)	-3.4% (inactive) and -2.42% (inactive)
COc1cc(OC)c(OC)cc1C=O	2% (inactive)
C[C@]1(O)CC[C@H]2[C@@H]3CCC4=CC(=O)CC[C@]4(C)[C@@]3(F)[C@@H](O)C[C@@]21C	-0.7% (inactive)
COP(=S)(OC)Oc1cc(Cl)c(Cl)cc1Cl	-1.3% (inactive)
[N-]=[N+]=CC(=O)OC[C@H](N)C(=O)O	-0.449% (inactive)
Nc1ccccc1C(=O)O	1.57% (inactive)
CCC(C)(C)c1ccc(O)cc1	-2.14% (inactive) and 1.1% (inactive)
COP(=S)(OC)Oc1ccc(SC)c(C)c1	-0.287% (inactive) and 1.27% (inactive)
CC(C)NC(C)C	-1.54% (inactive)
O=C1c2ccccc2C(=O)C1C(=O)C(c1ccccc1)c1ccccc1	-1.82% (inactive)
CC1(C)C(C=C(Cl)Cl)C1C(=O)OC(C#N)c1cccc(Oc2ccccc2)c1 (configuration not stated)	1.83% (inactive)

experiment: qHTS assay for small molecule disruptors of the mitochondrial membrane potential - 1 hr assay (AID 651754); settings: series mostly up to 92.2 µM; ratio change, negative = depolarisation: at the top concentration; further: nearly all actives have a fitted effect of over 35% in size; further: potency means the concentration at half of the fitted maximal effect; on ratio change, negative = depolarisation: on the % scale 0 is the no-effect control and ±100 the full control effect
Procedure, shortened: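 Mitochondrial potential in living HepG2 cells after 1 hr compound treatment at 37C was read with Mito-MPS dye added for a further 30 min. Red aggregate and green monomer fluorescence were measured; loss of potential leaves dye as cytoplasmic monomers.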

Compound	ratio change, negative = depolarisation	Potency
CCOC(=O)CC(SP(=S)(OC)OC)C(=O)OCC (configuration not stated)	-1.1% (inactive)	
COc1cc(OC)c(OC)cc1C=O	-0.865% (inactive)	
C[C@]1(O)CC[C@H]2[C@@H]3CCC4=CC(=O)CC[C@]4(C)[C@@]3(F)[C@@H](O)C[C@@]21C	0.137% (inactive)	
CN1C[C@H](C(=O)N[C@]2(C)O[C@@]3(O)[C@@H]4CCCN4C(=O)[C@H](Cc4ccccc4)N3C2=O)C=C2c3cccc4[nH]cc(c34)C[C@H]21		11.9 µM (active)

experiment: qHTS assay for small molecule disruptors of the mitochondrial membrane potential - 5 hr assay (AID 651755); settings: JC-1-type ratio dye; series mostly up to 92.2 µM; ratio change, negative = disruption: at the top concentration; further: nearly all actives have a fitted effect of over 40% in size; further: potency means the concentration at half of the fitted maximal effect; on ratio change, negative = disruption: on the % scale 0 is the no-effect control and ±100 the full control effect
Procedure, shortened: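 Seed HepG2 overnight, add compound, incubate 5 hr at 37C and 5% CO2, stain 30 min with Mito-MPS, then measure monomer (490/535 nm) and aggregate (540/590 nm) fluorescence.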

Compound	ratio change, negative = disruption	Potency
CCOC(=O)CC(SP(=S)(OC)OC)C(=O)OCC (configuration not stated)	-3.06% (inactive)	
COc1cc(OC)c(OC)cc1C=O	4.26% (inactive)	
C[C@]1(O)CC[C@H]2[C@@H]3CCC4=CC(=O)CC[C@]4(C)[C@@]3(F)[C@@H](O)C[C@@]21C	-11.6% (inactive)	
COP(=S)(OC)Oc1ccc(SC)c(C)c1	-9.8% (inactive)	
CN1C[C@H](C(=O)N[C@]2(C)O[C@@]3(O)[C@@H]4CCCN4C(=O)[C@H](Cc4ccccc4)N3C2=O)C=C2c3cccc4[nH]cc(c34)C[C@H]21		11.9 µM (active)
